A number with no mark means an inactive call. Records with an inconclusive call do not appear. Active and inactive are the calls of the source. Unless noted, calls come from the whole dose curve; as a rule, active = well fitted curve in the direction sought with a large enough effect in the repeat runs; inconclusive = weak or mixed curves; inactive = no such curve, though single readings can be large; an effect the other way counts as inactive or inconclusive.

Experimental findings from PubChem BioAssay (Tox21) are described below.

Test [1] has as its target Luciferin 4-monooxygenase (Photinus pyralis) (UniProt P08659). The test can be described thus: qHTS assay to identify small molecule inhibitors of firefly luciferase (AID 1224835). Note: nearly all actives have a fitted effect of over 25% in size. In a few lines:
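Biochemical qHTS: compounds run as interplate titrations against purified firefly enzyme, with D-luciferin and ATP each at its KM concentration. Light output recorded by CCD imaging.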
For orientation: Quantitative high-throughput screening tests each substance at several concentrations.

Test [2] can be described thus: qHTS assay to identify small molecule agonists of the constitutive androstane receptor (CAR) signaling pathway - cell viability counter screen (AID 1224836). Note: nearly all actives have a fitted effect of over 45% in size. Note: potency is the fitted concentration of half-maximal effect. The gist of the method: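 Multiplexed viability check: HepG2-CYP2B6-hCAR cells, 15-point compound dosing, 0.75 uM PK11195 final, 23 h at 37 C, CellTiter-Fluor fluorescence.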
A short description of test [3]: qHTS assay to identify small molecule antagonists of the constitutive androstane receptor (CAR) signaling pathway - cell viability counter screen (AID 1224837). Note: nearly all actives have a fitted effect of over 45% in size. Note: potency is the fitted concentration of half-maximal effect. In a few lines:
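Fluorescence from CellTiter-Fluor served as the viability signal. Human hepatoma HepG2 cells stably bearing hCAR and CYP2B6-2.2kb received compound plus CITCO (50 nM final) for 23 hr.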

Test [4] in a line: qHTS assay to identify small molecule antagonists of the estrogen related receptor signaling pathway with the pleiotropic PPARgamma coactivator (PGC) from Tox21 10K library - cell viability counter screen (AID 1224840; active = well fitted cell-killing curve with a large enough effect in the repeat runs, not every such curve was filed as active; note: nearly all actives have a fitted effect of over 40% in size). In a few lines: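 Compounds in DMSO, alongside positive and negative controls, were pinned onto PGC/ERR cells (2,000 per well). Exposure lasted 17.5 hours at 37 C, followed by a 30-minute CellTiter-Fluor incubation and fluorescence reading.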

Test [5] concerns the target Thyrotropin receptor (Homo sapiens) (UniProt P16473). Put plainly: qHTS assay to identify small molecule agonists of the thyroid stimulating hormone receptor (TSHR) signaling pathway (AID 1224843; calls by dose curve; note: nearly all actives have a fitted effect of over 45% in size). The gist of the method:
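TSHR-HEK293 cells in agonist mode, 30 min room-temperature step, then cAMP measured by competitive HTRF (cAMP-d2 with anti-cAMP cryptate) after 1 h at room temperature. Tested at 15 concentrations in triplicate.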

A short description of test [6]: qHTS assay to identify small molecule agonists of the hypoxia (HIF-1) signaling pathway - cell viability counter screen (AID 1224844; calls by dose curve; note: nearly all actives have a fitted effect of over 50% in size; note: potency is the fitted concentration of half-maximal effect). In a few lines: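 Luminescent ATP content (CellTiter-Glo, 30 min, room temperature) served as the viability measure in HRE-bla ME-180 cells exposed to compounds for 17 hrs in low-serum medium (0.5% dialyzed FBS).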
Test [7] is described as follows: qHTS assay to identify small molecule agonists of H2AX (AID 1224845; active = well fitted activation curve with a large enough effect in the signal ratio in the repeat runs, not every such curve was filed as active; the % refers to the signal ratio). In a few lines: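 Wild-type CHO-K1 cells, plated overnight, exposed 3hr at 37C to 15 concentrations (0.76% DMSO final). Lysed, then HTRF anti-pH2AX (S139) cryptate and anti-H2AX-d2 antibodies, 24 hr room temperature; 665/620 nm emission read.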
A short description of test [8]: qHTS assay to identify small molecule agonists of H2AX - cell viability counter screen (AID 1224847; calls by dose curve; note: nearly all actives have a fitted effect of over 30% in size; note: potency is the fitted concentration of half-maximal effect). The gist of the method: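 After overnight plating of 1000 CHO-K1 cells per well, a 15-concentration compound series was applied for 3 hr at 37C. Luminescence from CellTiter-Glo, read following 30 min at room temperature, reflected cell viability.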
Test [9] is described as follows: qHTS RealTime-Glo MT Cell Viability Assay in HepG2 cells - 24 hour (AID 1224867). Note: nearly all actives have a fitted effect of over 50% in size. Note: potency is the fitted concentration of half-maximal effect. The gist of the method: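 Cell number in HepG2 cultures estimated from NanoLuc luminescence generated by metabolic reduction of a prosubstrate by living cells. The homogeneous, nonlytic format allowed repeated reads at 0, 8, 16, 24, 32 and 40 h of compound exposure.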
Test [10] in a line: qHTS RealTime-Glo MT Cell Viability Assay in HEK293 cells - 32 hour (AID 1224868). Note: nearly all actives have a fitted effect of over 50% in size. Note: potency is the fitted concentration of half-maximal effect. In a few lines: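 Homogeneous bioluminescent viability format in HEK293 cells (600 cells/well). Following 5 h at 37 C/5% CO2, 23 nL compound was pintooled; the signal was measured repeatedly during 40 h incubation.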
Test [11] is described as follows: A CellTox Green Cytotoxicity Assay to monitor cytotoxicity in HEK293 cells - 0 hour (AID 1224869). Note: nearly all actives have a fitted effect of over 50% in size. In a few lines: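 Each value comes from one timepoint of a single continuous run in which HEK293 cells with CellTox Green were exposed to compound for up to 40 h at 37 C, dye fluorescence rising with cell death.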
Test [12] in a line: qHTS assay to identify small molecule antagonists of the estrogen related receptor signaling pathway with the pleiotropic PPARgamma coactivator (PGC) from Tox21 10K library (AID 1224841; call rule not given here; note: potency is the fitted concentration of half-maximal effect). In a few lines: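 Compound exposure ran 18 hours at 37 C in PGC/ERR cells (2,000/well) that had first rested 6 hours in a 37 C/5% CO2 incubator. Luciferase activity was then detected with One-Glo after a 30-minute room-temperature step.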

Test [13] is described as follows: qHTS assay to identify small molecule agonists of the hypoxia (HIF-1) signaling pathway (AID 1224846; active = well fitted activation curve with a large enough effect in the signal ratio in the repeat runs, not every such curve was filed as active; the % refers to the signal ratio). In a few lines: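 Measured by blue/green FRET after loading CCF4-AM: beta-lactamase expressed from a hypoxia response element in ME-180 cells. Test agents were delivered in DMSO and left 17 hrs; cells had been plated 5 hrs earlier in low-serum (0.5% dialyzed FBS) medium.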

Test [14] in a line: qHTS assay to identify small molecule antagonists of the estrogen related receptor (ERR) signaling pathway from Tox21 library (AID 1224848). Note: nearly all actives have a fitted effect of over 50% in size. Note: potency is the fitted concentration of half-maximal effect. The gist of the method:
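ERR reporter cell line (from NTP) seeded 2,000 cells/well, rested 6 h at 37 C/5% CO2, then pin-dosed with compounds in DMSO. After 18 h at 37 C, ONE-Glo added; luminescence read after 30 min at room temperature.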

Test [15] in a line: qHTS assay to identify small molecule agonists of the estrogen related receptor (ERR) signaling pathway from Tox21 library (AID 1224849; calls by dose curve; note: nearly all actives have a fitted effect of over 15% in size). The following applies: ERR reporter cell line, ONE-Glo luciferase, 18 h; at 92.4 µM (top of the series) unless noted. In a few lines:
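We plated ERR reporter cells, waited 6 h, added compounds in DMSO by pin tool and incubated them 18 h at 37 C. ONE-Glo was then added and luminescence read after 30 min.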

Test [16] can be described thus: qHTS assay to identify small molecule agonists of the estrogen related receptor signaling pathway with the pleiotropic PPARgamma coactivator (PGC) from Tox21 10K library (AID 1224842). Note: nearly all actives have a fitted effect of over 15% in size. In a few lines:
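PGC/ERR reporter cell line, 2,000 cells per well, incubated 6 h at 37 C before 23 nL compound in DMSO was added. After 18 h at 37 C, One-Glo luminescence read following 30 min at room temperature.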

For test [17], the target named is Nuclear receptor subfamily 1 group I member 3 (Homo sapiens) (UniProt Q14994). The test can be described thus: qHTS assay to identify small molecule agonists of the constitutive androstane receptor (CAR) signaling pathway (AID 1224839).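 For activation: HepG2 cells stably carrying human CAR and a CYP2B6 luciferase reporter.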 Note: nearly all actives have a fitted effect of over 15% in size. Note: potency is the fitted concentration of half-maximal effect. The gist of the method:
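Using human hepatoma HepG2 cells engineered with hCAR and a CYP2B6-2.2kb reporter, 15-concentration compound series were incubated 24 h alongside PK11195 at 0.75 uM final, with luminescence quantified afterwards.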
% is set by controls: 0 for no effect and ±100 for the full control effect.

Sequence of Thyrotropin receptor (Homo sapiens) (P16473 whole entry, looked up): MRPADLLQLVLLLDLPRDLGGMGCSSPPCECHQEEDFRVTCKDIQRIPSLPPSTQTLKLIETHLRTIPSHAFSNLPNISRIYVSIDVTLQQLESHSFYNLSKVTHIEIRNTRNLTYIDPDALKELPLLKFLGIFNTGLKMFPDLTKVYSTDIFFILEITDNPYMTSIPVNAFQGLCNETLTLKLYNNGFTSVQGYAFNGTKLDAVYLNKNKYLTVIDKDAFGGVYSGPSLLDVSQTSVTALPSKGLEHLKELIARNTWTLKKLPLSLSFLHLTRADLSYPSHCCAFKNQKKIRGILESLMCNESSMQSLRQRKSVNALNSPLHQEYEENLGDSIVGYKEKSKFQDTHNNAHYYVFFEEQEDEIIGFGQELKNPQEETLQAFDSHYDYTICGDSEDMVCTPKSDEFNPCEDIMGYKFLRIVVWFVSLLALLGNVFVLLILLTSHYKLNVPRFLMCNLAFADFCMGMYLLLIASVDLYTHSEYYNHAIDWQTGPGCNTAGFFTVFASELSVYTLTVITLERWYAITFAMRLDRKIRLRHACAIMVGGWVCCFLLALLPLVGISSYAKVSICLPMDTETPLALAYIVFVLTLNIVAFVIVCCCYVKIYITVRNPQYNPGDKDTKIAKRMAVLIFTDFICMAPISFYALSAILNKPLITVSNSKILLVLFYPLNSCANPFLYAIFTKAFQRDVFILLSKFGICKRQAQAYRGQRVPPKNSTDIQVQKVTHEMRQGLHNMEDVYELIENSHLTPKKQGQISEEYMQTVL
Sequence of Nuclear receptor subfamily 1 group I member 3 (Homo sapiens) (Q14994 whole entry, looked up): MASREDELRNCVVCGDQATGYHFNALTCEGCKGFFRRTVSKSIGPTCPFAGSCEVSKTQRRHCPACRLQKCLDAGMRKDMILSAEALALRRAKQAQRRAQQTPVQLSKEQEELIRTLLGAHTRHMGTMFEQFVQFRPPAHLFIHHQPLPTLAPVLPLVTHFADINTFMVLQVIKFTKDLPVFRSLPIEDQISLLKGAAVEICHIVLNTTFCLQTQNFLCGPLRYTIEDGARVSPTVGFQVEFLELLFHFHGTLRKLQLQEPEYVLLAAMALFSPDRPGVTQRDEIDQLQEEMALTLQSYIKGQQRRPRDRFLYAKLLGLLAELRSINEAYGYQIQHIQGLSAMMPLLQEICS
Sequence of Luciferin 4-monooxygenase (Photinus pyralis) (P08659 whole entry, looked up): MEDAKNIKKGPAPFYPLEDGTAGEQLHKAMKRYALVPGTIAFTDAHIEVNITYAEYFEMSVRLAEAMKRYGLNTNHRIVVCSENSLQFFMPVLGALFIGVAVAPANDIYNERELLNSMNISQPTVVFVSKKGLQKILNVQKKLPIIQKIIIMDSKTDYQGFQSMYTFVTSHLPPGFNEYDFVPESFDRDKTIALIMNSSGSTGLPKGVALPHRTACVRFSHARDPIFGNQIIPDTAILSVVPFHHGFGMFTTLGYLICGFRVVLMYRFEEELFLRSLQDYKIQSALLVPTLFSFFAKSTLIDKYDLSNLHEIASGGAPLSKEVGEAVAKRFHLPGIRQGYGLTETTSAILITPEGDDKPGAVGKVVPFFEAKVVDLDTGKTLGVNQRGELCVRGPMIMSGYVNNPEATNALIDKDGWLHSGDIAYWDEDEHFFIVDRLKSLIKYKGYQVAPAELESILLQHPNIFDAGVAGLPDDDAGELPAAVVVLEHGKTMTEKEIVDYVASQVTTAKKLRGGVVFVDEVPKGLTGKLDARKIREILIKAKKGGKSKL

For the molecule `CCn1cc(C(=O)O)c(=O)c2cc(F)c(N3CCNCC3)nc21`, the Potency entry in [1], in [2], in test [3], in [4], in test [5] and in test [6] was “inactive” throughout. Also, the Potency result in test [7], in [8], in test [9], in test [10] and in test [11] was “inactive” each time.
For the molecule `Nc1ccc(S(=O)(=O)O)c(N)c1`, the Potency entry in test [1], in test [2], in test [3], in test [4], in test [12] and in test [5] was “inactive” each time. In addition, the Potency entry in test [6], in test [8], in [14], in [9], in test [10] and in test [11] was “inactive” throughout. In addition, the molecule was classed as inactive in test [13]. Moreover, in [15], the activity change, positive = activation was 1.48%.
Regarding `CCC(=O)Oc1ccc(/C(CC)=C(\CC)c2ccc(OC(=O)CC)cc2)cc1`, the Potency entry in test [1], in test [2], in test [3], in [4], in test [16] and in [5] was “inactive” in each case. In addition, the Potency result in test [7], in test [8], in test [9] and in test [11] was “inactive” each time. Further, the figures for the Potency in test [14] and in test [10] were 27.3 µM (active) and 17.4 µM (active), respectively. Further, the activity change, positive = activation in test [15] was -47.8%.
On to `CCC(Cc1ccccc1)(C(=O)c1ccc(N2CCOCC2)cc1)N(C)C` (stereo not given), for which the Potency entry in test [1], in test [3], in test [4], in [5], in [6] and in test [9] was “inactive” in each case. In addition, the Potency entry in [11] was “inactive”. In addition, the molecule was called inactive in test [13]. Further, in [14], the Potency was 17.2 µM (active).
With `CCOC(=O)CC(=O)C(=O)OCC`, the Potency entry in [1], in [17], in [4], in test [5], in test [7] and in [9] was “inactive” throughout. For the same molecule, the Potency result in test [11] was “inactive”. Further, the Potency is 54.5 µM (active) in [12], 27.3 µM (active) in [14] and 49 µM (active) in [10]. In addition, the result in test [13] was inactive. Moreover, the activity change, positive = activation in [15] is -57.1%.
Consider `COc1ccc(CCC(=O)c2c(O)cc(O[C@@H]3O[C@H](CO)[C@@H](O)[C@H](O)[C@H]3O[C@@H]3O[C@@H](C)[C@H](O)[C@@H](O)[C@H]3O)cc2O)cc1O`, for which the Potency result in test [2], in [3], in test [4], in [12], in test [5] and in [6] was “inactive” in each case. Further, the Potency entry in test [8], in [14], in test [9], in [10] and in test [11] was “inactive” each time. The molecule was classed as inactive in [13].
Consider `C/C=C/C=C/CCCCCCCO`, for which the Potency entry in test [1], in test [2], in test [3], in test [5], in [6] and in test [7] was “inactive” throughout. For the same molecule, the Potency entry in test [9] and in test [10] was “inactive” in each case. For the same molecule, the call in test [13] was inactive.
With `CCCCC(CC)C(=O)OCCOCCOCCOCCOC(=O)C(CC)CCCC` (stereo not given), the Potency result in [1], in test [2], in test [3], in test [17], in test [4] and in test [16] was “inactive” in each case. Further, the Potency result in [6], in [7], in [8], in [9] and in test [11] was “inactive” throughout. For the same molecule, in test [13], the molecule was called inactive. Besides, in test [14], the Potency is 30.6 µM (active). Also, the activity change, positive = activation in test [15] is -33%.
For `CO[C@@]12[C@H](COC(N)=O)C3=C(C(=O)C(C)=C(N)C3=O)N1C[C@@H]1N[C@@H]12`, the Potency result in test [1], in test [17], in [16] and in [8] was “inactive” each time. The Potency in [2] is 9.44 µM (active); in test [3], 9.44 µM (active); in test [12] it was 23.7 µM (active); in test [6] it was 9.52 µM (active); in test [14], 8.41 µM (active); in test [9], 6.01 µM (active). Moreover, the Potency in test [10] was 0.848 µM (active). Moreover, in [15], the activity change, positive = activation is -55.2% [at 42.5 µM].
`CNC(=O)N(c1ccccc1)c1ccccc1`: the Potency entry in test [1], in test [2], in [3], in test [17], in [4] and in test [12] was “inactive” each time. The Potency entry in test [5], in test [6], in [7], in test [8], in [14] and in [9] was “inactive” in each case. Further, the Potency entry in [10] and in test [11] was “inactive” in each case. In addition, the activity change, positive = activation in test [15] was -5.23%.
Regarding `Cc1nccn1-c1ccc(Sc2cccc(C3(C(N)=O)CCOCC3)c2)cc1`, the Potency result in [1], in test [4], in [16], in test [5], in [6] and in test [11] was “inactive” in each case. Moreover, the figures for the Potency in test [17], in test [14] and in test [10] were 9.69 µM (active), 1.37 µM (active) and 1.38 µM (active), respectively. Moreover, in test [13], the result was inactive. Moreover, the activity change, positive = activation in test [15] is -58%.
With `CCCCN(CCCC)C(=S)SSC(=S)N(CCCC)CCCC`, the Potency entry in test [2], in test [3], in test [4], in test [5], in [9] and in [11] was “inactive” in each case. Also, the Potency was 112 µM (active) in [8] and 43.2 µM (active) in test [10].
